This is an account of results in ChEMBL document CHEMBL3433997, “St. Jude Leishmania screening dataset” (2016).

Solute carrier family 2, facilitated glucose transporter member 1 (Homo sapiens), sequence (P11166 whole entry): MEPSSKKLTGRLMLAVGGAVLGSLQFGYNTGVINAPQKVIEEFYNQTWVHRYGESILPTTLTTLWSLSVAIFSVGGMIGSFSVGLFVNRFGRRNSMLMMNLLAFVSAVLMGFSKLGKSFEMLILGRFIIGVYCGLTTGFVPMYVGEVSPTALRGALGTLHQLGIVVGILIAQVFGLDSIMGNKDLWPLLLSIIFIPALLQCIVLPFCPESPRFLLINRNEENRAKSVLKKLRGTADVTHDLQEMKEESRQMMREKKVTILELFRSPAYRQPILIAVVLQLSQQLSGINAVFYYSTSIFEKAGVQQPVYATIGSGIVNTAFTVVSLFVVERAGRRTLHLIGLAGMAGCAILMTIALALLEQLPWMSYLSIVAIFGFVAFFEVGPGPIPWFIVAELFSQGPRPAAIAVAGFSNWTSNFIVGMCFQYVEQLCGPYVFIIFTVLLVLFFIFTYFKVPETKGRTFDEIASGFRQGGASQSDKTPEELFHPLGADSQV

The assay concerns the target Solute carrier family 2, facilitated glucose transporter member 1 (Homo sapiens) (UniProt P11166). Put plainly: ST_JUDE_LEISH: Cytotoxicity at 2uM final concentration against transgenic Leishmania Mexicana promastigotes LmGLUT1 that are glucose transport deficient and complemented with the human glucose transporter GLUT1. Activity is measured by DNA content using SYBR green in vitro. The assay is classed as functional.
As for `CC(C)CNCc1cccc(-c2cccc(CNc3ccc4ncccc4c3)c2)c1`, the inhibition worked out at 2.92%. In the case of `COc1ccc2[nH]c(C)cc(=NN=Cc3ccccc3F)c2c1` it was -0.29%; in that of `CC1(C)NC(N)=NC(=N)N1OCCCCOc1ccccc1`, -2.95%. The same measure for `COc1ccc(C(=O)CCc2ccc(O)cc2)cc1`: 1.26%; for `CN(CCc1ccccc1)c1ncc(-c2ccccc2CNCc2ccccc2O)cn1`: 0.08%; for `Cc1ccc(O)cc1C[C@@H]1C(=O)CC[C@@]2(C)[C@H]1CC[C@]2(C)O`: -1.27%. In the case of `O=C(Nc1cccc(OC2CCN(Cc3ccccc3)CC2)c1)c1ccc(Cl)c(Cl)c1` it was 3.35%; in that of `Cc1ccc2nc(-c3ccc(C(=O)NCc4ccc(Cl)c(Cl)c4)cc3)[nH]c2c1C`, 2.57%; in that of `Cn1cnc2nc(NCCc3ccccc3)nc(NCc3cccc4ccccc34)c21`, 0.91%. In the case of `CCn1ncc2c(NC3CCOCC3)c(CNC(=O)c3ccnn3C)c(C)nc21`, the inhibition was 3.11%. As to `CN1CCN(CCCN(Cc2csc(-c3ccc(CNCc4ccccc4)cc3)n2)S(=O)(=O)c2ccccc2Cl)CC1`, the inhibition stood at 1.75%. For `CCN(CC)C(=O)c1cccc(C=Cc2ccc(-c3c(C)[nH]c(C)c(Cl)c3=O)cc2)c1`, the inhibition turned out to be 2.65%. As for `CC(=O)Nc1[nH]c(-c2ccccc2)nc1C(N)=O`, the inhibition was -1.96%.

Consider `O=C(Nc1cccc(-c2ccc(-c3nc4cc(F)ccc4[nH]3)cc2)c1)c1ccoc1`, for which the inhibition turned out to be 1.01%. With `CCn1c(-c2nonc2N)nc2c(-c3cccc(NC(=O)Nc4ccccc4OC)c3)ncc(OCCCN)c21`, the inhibition was 2.94%. In the case of `CCNc1cc(C(=O)N[C@@H](Cc2ccccc2)[C@H](O)CNC(CC)c2cccc(Cl)c2)cc(N2CCCCS2(=O)=O)c1` (stereo not given in full), the inhibition was 4.81%.

Take `CC(C)(C)OC(=O)NCc1ccc(Nc2nnc(-c3cccc(C(=O)NCc4cc(C(F)(F)F)cc(C(F)(F)F)c4)c3)o2)cc1`: the inhibition was 7.94%. The same measure for `N=C(N)NCC=C(c1ccccc1)c1ccccc1`: 8.32%; for `CC(CN1CCN(C)CC1)C(=O)Nc1ccc(-c2cccc(-c3nc4ccccc4[nH]3)c2)cc1` (stereo not given): 2.41%.

With `Cc1ccc(NC(=O)NC2CCN(CCCCCNC(=O)/C=C/c3ccc(Cl)c(Cl)c3)CC2)cc1`, the inhibition amounted to 0.42%.

Regarding `CC(C)C[C@H](NC(=O)c1ccc(OCCN2CCOCC2)cc1)C(=O)N[C@H](/C=N/NC(=O)c1ccccc1)CCc1ccccc1`, the inhibition came to 3.15%. For `O=[N+]([O-])c1cccc(CNC2CCN(Cc3ccc(-c4ccccc4)cc3)CC2)c1`, the inhibition was found to be 1.94%. `Cc1cccc2nc(-c3cccc(-c4ccc(NC(=O)NCc5ccccc5)cc4)c3)[nH]c12`: the inhibition was 1.51%. The same measure for `O=C(Cn1c(SCc2cccc(F)c2F)cc(=O)c2ccccc21)N(CCN1CCCCC1)Cc1ccc(-c2ccc(C(F)(F)F)cc2)cc1`: -1.53%; for `O=C(c1cccs1)N1N=C(c2cccs2)CC1c1cccc([N+](=O)[O-])c1` (stereo not given): 8.21%. The same measure for `COc1cc(N)c(Cl)cc1C(=O)NC1CCC(NCC2CCCCC2)CC1` (stereo not given): 2%.

On to `N#CN1CC[C@@H](NS(=O)(=O)Cc2ccc(Cl)c(Cl)c2)C1`, for which the inhibition was 5.72%. In the case of `O=C(NC1CCCC1)c1cc2c(=O)n3ccccc3nc2[nH]/c1=N/CCc1ccccc1` it was 11.5%; in that of `Clc1cccc(C=NN=c2cc[nH]c3ccccc23)c1`, 1.39%; in that of `Cc1cccc(Oc2cccc3[nH]nc(N)c23)c1`, 3.75%.

For the molecule `CC(C)(C)c1ccc(CN2CCC(CNC(=O)c3cc(-c4cccc(Cl)c4)cs3)C2)cc1` (stereo not given), the inhibition was 16.7%. In the case of `NCC1CCCN1Cc1cccc(-c2ccc(-c3nc4cc(C(F)(F)F)ccc4[nH]3)s2)c1` (stereo not given) it was 1.28%; in that of `Cc1cc(OCCCn2ccnc2)ccc1-c1csc(/N=C(\N)NCc2ccccc2)n1`, 8.57%; in that of `Oc1ccc2[nH]c(-c3cccc(F)c3)nc2c1CN1CCC(N2CCCC2)CC1`, 3.47%. Regarding `N=C(N)NN=Cc1c2ccccc2c(Cl)c2c(Cl)cccc12`, the inhibition amounted to 24.6%. Take `COc1ccc(Cl)cc1N1CCN(CCCNC(=O)c2ccc(-c3nc4cc(Cl)c(C)cc4[nH]3)c(F)c2)CC1`: the inhibition worked out at 1.96%. For `CCNCCCC(C)Nc1ccnc2cc(Cl)ccc12` (stereo not given), the inhibition was -2.28%. As to `O=C(NCCCCN1CCC(O)(c2ccc(Cl)cc2)CC1)c1ccc(Br)cc1`, the inhibition came to 4.03%. The same measure for `CCNC(=O)Nc1ccc(-c2ccc(-c3nc4cccc(C)c4[nH]3)s2)cc1`: 11.7%; for `CCN1CCC(N(Cc2ccc(-c3ccc(C(F)(F)F)cc3)cc2)C(=O)CCCCn2c(CCc3cccc(F)c3F)nc(=O)c3ccccc32)CC1`: 1.08%.

The term inhibition denotes the drop in the measured response relative to a control, in per cent.
